These results are taken from PubChem BioAssay.

The source made the active and inactive calls.

The nature of assay [1]: small molecules captured by biotinylated probe aFSTL3 – biochemical, small-molecule microarray, fluorescence 635/667, stem cell growth factor project, primary screen (AID 1064).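 Note: measures binding of the biotinylated anti-FSTL3 antibody to printed compounds.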 The following applies: higher = more signal.
Assay [2] can be described thus: binders from COS7 lysate, DM2A8 probe, primary screen, torsin A project, cell lysate, small-molecule microarray, fluorescence 635/667 (AID 1065). The following applies: higher = more signal, COS7 lysate expressing mutant human TOR1A.
A short description of assay [3]: small molecules captured by biotinylated probe aFGF2 – biochemical, small-molecule microarray, fluorescence 635/667, stem cell growth factor project, primary screen (AID 1067).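 Note: measures binding of biotinylated aFGF2 protein to printed compounds on slides; z-score merges feature fluorescence and signal-to-noise across triplicate slides.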 The following applies: higher = more signal.
The nature of assay [4]: small molecules captured by biotinylated probe aFGF10 – biochemical, small-molecule microarray, fluorescence 635/667, stem cell growth factor project, primary screen (AID 1071).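 Note: score merges 667 nm spot intensity and signal to noise from triplicate slides.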 Conditions: higher = more signal.
Assay [5] deals with Neurogenic locus notch homolog protein 2 (Homo sapiens) (UniProt Q04721). The experiment in a line: small molecules binding Notch2 protein – biochemical, small-molecule microarray, 635 nm fluorescence, stem cell growth factors, primary screen (AID 1073). The following applies: higher = more signal.
Sequence of Neurogenic locus notch homolog protein 2 (Homo sapiens) (Q04721 whole entry, looked up, canonical isoform): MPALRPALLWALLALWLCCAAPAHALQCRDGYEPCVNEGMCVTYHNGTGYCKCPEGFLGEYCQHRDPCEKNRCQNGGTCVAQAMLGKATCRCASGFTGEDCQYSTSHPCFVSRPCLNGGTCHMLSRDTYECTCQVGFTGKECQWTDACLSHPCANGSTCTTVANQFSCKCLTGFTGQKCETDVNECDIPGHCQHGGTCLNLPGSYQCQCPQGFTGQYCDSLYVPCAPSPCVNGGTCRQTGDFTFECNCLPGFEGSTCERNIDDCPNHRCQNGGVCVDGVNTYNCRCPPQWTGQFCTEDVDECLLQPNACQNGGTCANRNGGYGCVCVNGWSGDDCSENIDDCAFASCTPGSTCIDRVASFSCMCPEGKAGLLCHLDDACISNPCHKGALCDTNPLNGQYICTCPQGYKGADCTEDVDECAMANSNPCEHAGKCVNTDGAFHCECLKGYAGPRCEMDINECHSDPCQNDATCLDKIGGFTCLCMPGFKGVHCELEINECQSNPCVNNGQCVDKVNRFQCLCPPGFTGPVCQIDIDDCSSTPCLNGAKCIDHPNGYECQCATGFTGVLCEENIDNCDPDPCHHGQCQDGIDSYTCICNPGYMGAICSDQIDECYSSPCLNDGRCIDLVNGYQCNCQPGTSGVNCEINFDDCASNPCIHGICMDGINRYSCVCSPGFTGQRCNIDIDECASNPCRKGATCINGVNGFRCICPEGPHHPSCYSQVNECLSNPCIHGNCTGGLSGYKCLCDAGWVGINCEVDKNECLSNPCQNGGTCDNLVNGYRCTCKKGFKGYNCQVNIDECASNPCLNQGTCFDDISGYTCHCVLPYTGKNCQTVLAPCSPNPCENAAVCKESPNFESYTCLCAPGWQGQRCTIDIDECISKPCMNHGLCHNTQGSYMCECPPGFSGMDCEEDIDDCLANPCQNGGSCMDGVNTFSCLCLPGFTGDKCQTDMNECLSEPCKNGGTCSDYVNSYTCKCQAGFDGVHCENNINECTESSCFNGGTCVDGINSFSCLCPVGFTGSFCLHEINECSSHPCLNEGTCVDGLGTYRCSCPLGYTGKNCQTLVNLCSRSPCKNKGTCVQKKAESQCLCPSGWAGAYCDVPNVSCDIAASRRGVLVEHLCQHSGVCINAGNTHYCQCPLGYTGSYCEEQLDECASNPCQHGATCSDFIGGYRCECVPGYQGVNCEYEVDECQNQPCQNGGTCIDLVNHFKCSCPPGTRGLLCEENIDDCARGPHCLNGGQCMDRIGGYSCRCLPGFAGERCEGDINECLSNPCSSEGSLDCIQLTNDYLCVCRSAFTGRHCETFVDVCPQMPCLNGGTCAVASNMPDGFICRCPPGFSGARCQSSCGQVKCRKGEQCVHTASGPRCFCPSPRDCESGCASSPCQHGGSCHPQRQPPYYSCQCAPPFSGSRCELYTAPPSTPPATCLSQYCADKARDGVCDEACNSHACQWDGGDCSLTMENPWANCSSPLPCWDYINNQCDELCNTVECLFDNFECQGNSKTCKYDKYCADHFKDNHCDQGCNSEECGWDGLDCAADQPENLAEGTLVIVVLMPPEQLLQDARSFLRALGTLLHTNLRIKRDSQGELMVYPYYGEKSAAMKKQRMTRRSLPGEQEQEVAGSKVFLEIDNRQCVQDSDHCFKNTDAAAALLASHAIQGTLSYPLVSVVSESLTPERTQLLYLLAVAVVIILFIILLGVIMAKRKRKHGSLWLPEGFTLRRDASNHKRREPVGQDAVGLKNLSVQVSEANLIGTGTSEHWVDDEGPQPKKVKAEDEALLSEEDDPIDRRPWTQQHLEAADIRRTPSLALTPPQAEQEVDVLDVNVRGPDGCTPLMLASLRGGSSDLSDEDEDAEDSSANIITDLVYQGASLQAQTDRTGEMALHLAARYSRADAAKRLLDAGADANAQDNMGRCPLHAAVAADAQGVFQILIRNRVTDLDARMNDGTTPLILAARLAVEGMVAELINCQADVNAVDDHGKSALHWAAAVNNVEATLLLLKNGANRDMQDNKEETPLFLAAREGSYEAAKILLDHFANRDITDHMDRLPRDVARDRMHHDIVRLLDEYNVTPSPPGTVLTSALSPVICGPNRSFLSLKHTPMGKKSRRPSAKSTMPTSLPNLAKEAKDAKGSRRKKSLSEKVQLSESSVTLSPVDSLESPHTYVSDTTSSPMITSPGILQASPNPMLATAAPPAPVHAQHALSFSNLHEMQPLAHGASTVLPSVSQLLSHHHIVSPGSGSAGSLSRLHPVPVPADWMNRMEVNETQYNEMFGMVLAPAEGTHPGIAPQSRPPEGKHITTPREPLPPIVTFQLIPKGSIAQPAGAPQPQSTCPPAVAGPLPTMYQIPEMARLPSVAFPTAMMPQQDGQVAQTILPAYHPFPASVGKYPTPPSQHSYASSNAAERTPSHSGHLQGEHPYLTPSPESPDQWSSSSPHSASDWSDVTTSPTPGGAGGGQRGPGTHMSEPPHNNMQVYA
In assay [6] the target is Pro-neuregulin-1, membrane-bound isoform (Homo sapiens) (UniProt Q02297). The assay is described as follows: small molecules binding neuregulin-1 protein – biochemical, small-molecule microarray, fluorescence 635/667, psychiatric disease protein project, primary screen (AID 1075).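 Note: score combines 667 nm spot fluorescence with signal to noise.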 Conditions: NRG1 binding, 635 nm fluorescence, higher = more signal.
Sequence of Pro-neuregulin-1, membrane-bound isoform (Homo sapiens) (Q02297 whole entry, looked up, the tested form may be a part, canonical isoform): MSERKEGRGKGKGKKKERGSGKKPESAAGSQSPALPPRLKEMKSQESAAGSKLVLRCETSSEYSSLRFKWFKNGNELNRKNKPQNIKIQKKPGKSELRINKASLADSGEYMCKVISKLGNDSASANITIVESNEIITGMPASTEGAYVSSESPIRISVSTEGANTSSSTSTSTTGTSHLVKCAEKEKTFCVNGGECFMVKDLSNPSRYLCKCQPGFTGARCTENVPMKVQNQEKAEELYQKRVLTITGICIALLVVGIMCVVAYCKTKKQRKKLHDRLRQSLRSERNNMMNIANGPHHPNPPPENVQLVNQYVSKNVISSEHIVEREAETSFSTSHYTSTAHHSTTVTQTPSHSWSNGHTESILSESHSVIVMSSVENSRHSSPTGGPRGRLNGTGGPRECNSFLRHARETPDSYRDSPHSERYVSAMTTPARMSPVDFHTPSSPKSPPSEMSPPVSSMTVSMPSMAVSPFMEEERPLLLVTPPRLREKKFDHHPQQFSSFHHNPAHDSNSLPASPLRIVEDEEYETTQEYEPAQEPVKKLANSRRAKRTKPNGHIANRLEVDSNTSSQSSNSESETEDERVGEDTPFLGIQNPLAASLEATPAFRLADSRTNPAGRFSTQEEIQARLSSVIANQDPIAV
For assay [7], the system named is Neuregulin-1 EGF-like domain. The experiment in a line: small molecules binding NRG1 EGF domain – biochemical, small-molecule microarray, 635 nm fluorescence, primary screen (AID 1081).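 Note: binding of the protein to compounds printed on small-molecule microarray slides.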 Conditions: higher = more signal.
Assay [8] can be described thus: FRG1 expression reporter modulators in myotubes – cell-based, C2C12 myotubes, firefly/Renilla luciferase, luminescence, FRG1 inhibition for FSHD, primary screen (AID 1084). The following applies: FRG1 promoter luciferase, higher = more signal, called active from +8 up or from −8 down.
Assay [9] in a line: small molecules captured by biotinylated probe aFST – biochemical, small-molecule microarray, fluorescence 635/667, stem cell growth factor project, primary screen (AID 1086).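 Note: score merges 667 nm fluorescence with signal-to-noise of each printed compound spot.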 The following applies: higher = more signal.
Assay [10] can be described thus: binders of probe aHhip on microarray, primary screen, stem cell growth factor project, biochemical, small-molecule microarray, fluorescence 635/667 (AID 1087).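 Note: score merges spot fluorescence at 667nm with spot signal to noise ratio.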 The following applies: higher = more signal.

In the case of `CC(C)[C@H](NC(=O)OC(C)(C)C)[C@@H](O)CC(=O)C(C)(C)C`, the composite z-score is -0.507 in assay [1]; 0.205 in [2]; 0.0103 in [3]; 0.209 in assay [4]; 0.541 in assay [5]; -0.144 in assay [6]. Moreover, the values for the composite z-score in assay [7], in assay [9] and in assay [10] were -0.295, 0.0986 and 0.107, respectively. Besides, the z-score in assay [8] was 0.46 (inactive).
As to `CCN(CC)CC(O)CN1CCCCc2nc(C)c(C)cc21` (stereo not given), the composite z-score in [1] is -0.482; in assay [2] it was 1.04; in assay [3] it was -0.14; in assay [4], 0.456; in assay [5], 0.635; in assay [6] it was -0.164. Further, the composite z-score was 1.07 in assay [7], 0.101 in assay [9] and -0.112 in assay [10]. Also, the z-score in [8] is -1.2 (inactive).
For `C#CCCCON=C1C[C@@H](O)[C@@H](O)[C@@H]2[C@@H]3C(=O)N(CC)C(=O)[C@@H]3CC[C@H]12`, the composite z-score in assay [1] was -0.281; in assay [2], 0.368; in assay [3], -0.0885; in [4], 0.236; in assay [5], 0.03; in [6], 1.16. The composite z-score is 0.528 in assay [7], 0.0594 in assay [9] and -0.128 in [10]. For the same molecule, the z-score in [8] was -0.234 (inactive).
`C[C@@H]1CC[C@@H](C(=O)O)N[C@H]1c1cccc(N2CCOCC2)c1`: the composite z-score is -0.406 in [1]; 0.179 in assay [2]; -0.0428 in assay [3]; 0.268 in assay [4]; 0.887 in assay [5]; 0.0719 in assay [6]. Moreover, the composite z-score is 0.251 in assay [7], 0.253 in assay [9] and -0.134 in assay [10]. Moreover, the z-score in assay [8] is -1.79 (inactive).
For `CC(C)=NO[C@@H](C)c1cn([C@H](CO)Cc2ccccc2)nn1`, the composite z-score in [1] was -0.0953; in assay [2], 0.463; in assay [3] it was 0.153; in assay [4] it was 0.423; in assay [5], 0.579; in assay [6] it was 0.763. The figures for the composite z-score in assay [7], in assay [9] and in assay [10] were 0.442, 0.907 and 0.132, respectively. Moreover, the z-score in [8] is -0.88 (inactive).
Turning to `COc1ccc(OC[C@H]2CN3[C@@H](CC[C@@H](C)[C@@H]3c3ccc(Br)cc3)C(=O)O2)cc1`, the composite z-score in assay [1] is -0.358; in [2], 0.722; in assay [3], -0.181; in [4], 0.243; in assay [5], -0.142; in [6], 0.165. The composite z-score in assay [7] is -0.228; in assay [9] it was -0.115; in assay [10] it was -0.109. The z-score in assay [8] was -0.539 (inactive).
Consider `CCc1cc2c(nc1CC)CCN(CCC(C)=NOCC[C@@H]1C=C[C@H](OC(C)=O)[C@@H](COC(C)=O)O1)C2`, for which the composite z-score in assay [1] is 0.325; in [2] it was 1.66; in assay [3], -0.103; in [4] it was -0.213; in assay [5], -0.0544; in assay [6] it was -0.0974. The composite z-score in assay [7] amounted to 0.545; in [9] it was 0.851; in assay [10], 0.0722. For the same molecule, the z-score in [8] was 0.485 (inactive).
Regarding `COC(=O)[C@H](C)NC(=O)CCC1CC(OC(=O)NCCc2ccc(F)cc2)CC2(CCCC(COC(=O)NCc3ccccc3)O2)O1` (stereo not given in full), the composite z-score in [1] was -0.749; in [2], -0.126; in assay [3], 0.0002; in assay [4] it was 0.677; in assay [5], 1.06; in assay [6], 0.648. The values for the composite z-score in [7], in [9] and in [10] were 0.964, 0.65 and -0.305, respectively. In addition, the z-score in assay [8] was 1.61 (inactive).
Regarding `COc1ccc(O[C@H]2C=C[C@@H](c3ccccc3)O[C@@H]2CON=C2c3cc(OC)ccc3O[C@H](c3cccc(OC)c3)[C@H]2O)cc1`, the composite z-score in assay [1] was -0.661; in assay [2] it was 0.354; in assay [3], -0.201; in assay [4] it was -0.054; in [5], 1.38; in assay [6] it was -0.139. Further, the figures for the composite z-score in [7], in [9] and in assay [10] were 0.463, 0.34 and -0.226, respectively. Further, the z-score in [8] is 1.82 (inactive).
`CCOC(=O)[C@H](Cc1ccccc1)NC(=O)CCC1CC(OC(=O)NCc2ccc3c(c2)OCO3)CC2(CCCC(COC(=O)NCCCN3CCCC3=O)O2)O1` (stereo not given in full): the composite z-score is -0.578 in assay [1]; 0.163 in assay [2]; -0.0001 in assay [3]; 0.377 in [4]; 1.06 in assay [5]; 0.503 in assay [6]. The composite z-score in [7] is 0.85; in [9], 0.827; in assay [10], -0.248. Besides, the z-score in [8] is 1.5 (inactive).
For `C[C@H]1CC[C@H]2C(=O)O[C@H](CO)CN2[C@@H]1c1ccc(Br)cc1`, the composite z-score in [1] was -0.334; in [2], 0.544; in [3] it was -0.166; in assay [4], 0.051; in assay [5], -0.288; in assay [6] it was -0.102. Besides, the composite z-score in assay [7] was -0.238; in assay [9] it was -0.148; in [10], 0.2. In addition, the z-score in [8] was 1.11 (inactive).
Consider `CCC1=NOC(CCC2CC(OC(=O)NCc3cccc4c3OCO4)CC3(CCCC(COC(=O)NCCc4ccc(Cl)cc4)O3)O2)C1` (stereo not given), for which the composite z-score in assay [1] is -0.281; in [2], 0.0253; in assay [3], 0.0388; in assay [4] it was 0.88; in [5] it was 0.0241; in assay [6], 1.44. In addition, the values for the composite z-score in assay [7], in assay [9] and in assay [10] were 1.12, -0.0353 and -0.0994, respectively. In assay [8], the z-score was 1.24 (inactive).
In the case of `CCOC(=O)[C@H](CC(C)C)NC(=O)CCC1CC(OC(=O)NCc2ccc3c(c2)OCO3)CC2(CCCC(COC(=O)NCCC(C)C)O2)O1` (stereo not given in full), the composite z-score in assay [1] was -0.495; in assay [2] it was -0.146; in assay [3], -0.119; in assay [4], 0.01; in assay [5], -0.195; in assay [6], 0.169. For the same molecule, the composite z-score in [7] was 0.312; in assay [9], -0.11; in assay [10] it was -0.291. Further, the z-score in [8] is 1.38 (inactive).
On to `O=C(NN=C1C[C@@H](O)[C@@H](O)[C@@H]2[C@@H]3C(=O)N(c4ccc(F)cc4F)C(=O)[C@@H]3CC[C@H]12)OCc1ccccc1`, for which the composite z-score in assay [1] is 0.0775; in [2], 1.04; in assay [3] it was -0.152; in assay [4], -0.0134; in [5], 0.194; in assay [6], 1.47. The composite z-score in assay [7] is -0.0123; in [9] it was 0.991; in [10] it was 0.0854. Also, the z-score in assay [8] was -0.823 (inactive).
For the molecule `O=C1C2=CC[C@H]3C(=O)N(c4ccc(F)cc4F)C(=O)[C@H]3[C@H]2[C@H](O)[C@@H]2O[C@H]12`, the composite z-score was -0.598 in [1]; 0.45 in [2]; -0.116 in [3]; 0.37 in [4]; 0.291 in assay [5]; -0.0808 in assay [6]. The composite z-score in assay [7] is 0.0508; in assay [9], 1.14; in assay [10] it was -0.0994. For the same molecule, in assay [8], the z-score was 0.264 (inactive).
On to `COc1ccc(O[C@H]2C=C[C@@H](c3ccccc3)O[C@@H]2COC(=O)NCc2cccc3ccccc23)cc1`, for which the composite z-score in assay [1] was -0.0348; in [2], -0.0761; in assay [3], -0.107; in [4] it was 0.0599; in assay [5] it was -0.096; in assay [6] it was -0.027. Besides, the figures for the composite z-score in [7], in assay [9] and in [10] were 0.0452, -0.116 and -0.294, respectively. Besides, the z-score in assay [8] was -0.97 (inactive).
In the case of `CC(=O)OC[C@H]1O[C@H](CC=NOC[C@@H](O)COCc2ccco2)C=C[C@@H]1OC(C)=O`, the composite z-score was -0.37 in assay [1]; 2.66 in assay [2]; -0.186 in assay [3]; -0.153 in assay [4]; -0.315 in assay [5]; -0.974 in assay [6]. The composite z-score in assay [7] came to 0.717; in assay [9], 0.621; in assay [10], 0.212. In addition, the z-score in assay [8] is -1.31 (inactive).
With `C#CCCCON=C1[C@H]2CCn3c(=O)n([C@@H](CC)c4ccccc4)c(=O)n3[C@H]2[C@H](O)[C@@H]2O[C@H]12`, the composite z-score is -0.409 in [1]; 0.152 in [2]; 0.0047 in assay [3]; 0.353 in assay [4]; 0.148 in assay [5]; 0.24 in assay [6]. Besides, the composite z-score in assay [7] was 0.322; in assay [9], -0.0356; in [10], -0.261. Also, the z-score in [8] is 0.456 (inactive).
